This is a sample that favours compounds with a hit; in the whole collection about 28% have one here.
CD11b adhes enh = increases human CD11b/CD18 adhesion to fibrinogen. actives 0.07% (n = 93,000). AID 1499. K562 CD11b/CD18 adhesion to fibrinogen, ATPlite luminescence. activation, % at 10 µM;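 active = 10 µM primary screen giving 50% or more activity, confirmed by 40% or more on retest at that dose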
Mac1 fbg inh = inhibitors of human CD11b/CD18 binding to fibrinogen | P05107+P11215 | K562 CD11b/CD18 adhesion to fibrinogen, ATPlite luminescence; Mn2+ added to activate the integrin | inhibition, % at 10 µM | actives 0.54% (n = 93,000);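 active = primary inhibition of 50% or more at 10 µM, then 40% or more on retest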
CYP2C9 activ = activators of human CYP2C9; activation factor at 5 µM; P11712; recombinant CYP2C9, luciferin-H conversion, luminescence; hits give high values; factor 1 = untreated enzyme, 0 = blocked; actives 1.4% (n = 96,000); AID 1024;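 active = activation factor of 2 or more for CYP2C9 at a 5 µM dose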
Target sequence (P11712 whole entry, looked up): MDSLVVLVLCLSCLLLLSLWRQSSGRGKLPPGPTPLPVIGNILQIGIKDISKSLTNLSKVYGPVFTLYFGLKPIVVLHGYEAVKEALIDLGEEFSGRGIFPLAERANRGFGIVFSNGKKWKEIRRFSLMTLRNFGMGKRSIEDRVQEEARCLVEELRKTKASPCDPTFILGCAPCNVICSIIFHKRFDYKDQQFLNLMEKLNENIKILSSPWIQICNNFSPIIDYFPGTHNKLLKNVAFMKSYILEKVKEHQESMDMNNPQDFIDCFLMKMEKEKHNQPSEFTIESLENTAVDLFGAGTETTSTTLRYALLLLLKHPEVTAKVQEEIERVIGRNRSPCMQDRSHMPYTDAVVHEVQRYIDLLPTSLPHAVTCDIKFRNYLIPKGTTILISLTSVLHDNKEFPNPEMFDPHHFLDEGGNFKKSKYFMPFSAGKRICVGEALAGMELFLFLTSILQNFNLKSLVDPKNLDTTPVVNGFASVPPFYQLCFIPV
CYP2C19 activ = increases human CYP2C19 enzyme activity; P33261; recombinant CYP2C19, luciferin-H EGE luminescence; hits give high values; 0 = fully inhibited enzyme, 1 = untreated enzyme; activation factor at 5 µM; 96,000 tested, under 10 active;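 active = activation factor of at least 2 at 5 µM in the primary screen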
CYP2C9 inh = inhibitors of human CYP2C9. P11712. CYP2C9 Supersomes, luciferin-H conversion, luminescence. inhibition, % at 5 µM. actives 20% (n = 96,000);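 active = blocking of liver enzyme CYP2C9 beyond about 50% at 5 µM, limit read from the data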
CYP2C19 inhib = blocks human cytochrome P450 2C19; CYP2C19 Supersomes, luciferin-H EGE luminescence, 30 min; inhibition, % at 5 µM; actives 21% (n = 96,000); AID 778;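 active = CYP2C19 inhibition above a set limit at 5 µM in the primary screen, cut at about 50% in these data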
Hits are given with their value; 0 = inactive; - = no result given.

SMILES	CD11b adhes enh	Mac1 fbg inh	CYP2C9 activ	CYP2C19 activ	CYP2C9 inh	CYP2C19 inhib
CSc1nc(N)nc(SCC(=O)c2ccc(C)cc2)c1C#N	0	0	0	0	54	0
CCn1cc(C(=O)O)c(=O)c2cc(F)c(N3CCN(S(=O)(=O)c4ccc(Br)cc4)CC3)cc21	0	0	-	-	-	-
CCOC(=O)C1=C(C)Nc2nc3ccccc3n2C1c1ccncc1 (stereo unspecified)	0	0	0	0	54	54
CNC(=O)c1ccc(N(Cc2ccccc2)S(C)(=O)=O)cc1	0	0	0	0	0	52.2
COc1ccc(NC(=O)CCS(=O)(=O)c2cccc3nonc23)c(OC)c1	0	0	0	0	0	0
COc1ccc(NC(=O)C2CCCN2S(=O)(=O)c2ccc3c(c2)CCC(=O)N3)cc1Cl (stereo unspecified)	0	0	0	0	65	0
CCOC(=O)c1c(C)[nH]c(C(=O)COC(=O)c2ccc(F)c(S(=O)(=O)N3CCOCC3)c2)c1C	0	0	0	0	0	0
Cc1ccccc1CSc1n[nH]c(NS(=O)(=O)c2ccccc2)n1	0	0	0	0	0	0
COc1ccc(-c2noc(CCC(=O)NCCN3CCN(c4ccccc4F)CC3)n2)cc1	0	0	0	0	69	0
O=C(c1cc2ccccc2o1)N1CCN=C1SCc1cccnc1	0	0	0	0	51.7	0
O=C(NCCN1CCOCC1)C1CCC(=O)N1C1CCCCC1 (stereo unspecified)	-	-	0	0	0	0
Oc1ccc(Cl)cc1C1=NCCNC(C(F)(F)C(F)F)=C1	0	0	0	0	0	0
CC12CCC(C(=O)Nc3ccccc3)(C/C1=N\O)C2(C)C (stereo unspecified)	0	0	0	0	0	78.3
CCCCN1C(=O)NC(NC(=O)c2ccco2)(C(F)(F)F)C1=O (stereo unspecified)	-	-	0	0	0	0
O=C1c2[nH]nc(-c3ccccc3O)c2C(c2cccc(Cl)c2)N1CC1CCCO1 (stereo unspecified)	-	-	0	0	88	70
NC(=O)COc1ccc(C2c3c(oc4ccccc4c3=O)C(=O)N2CC2CCCO2)cc1 (stereo unspecified)	0	0	0	0	0	0
COc1ccc(Nc2nnc(SCc3cc([N+](=O)[O-])cc4c3OCOC4)s2)cc1	0	0	0	0	94	0
O=C(NCc1ccco1)C1CCCN(S(=O)(=O)c2ccc(-n3cnnn3)cc2)C1 (stereo unspecified)	0	0	0	0	0	0
Cc1cccnc1NC(=O)C1CCCN(S(=O)(=O)c2ccc3c(c2)oc(=O)n3C)C1 (stereo unspecified)	0	0	0	0	0	0
Cc1cc(C)nc(N2CCC(C(=O)N3CCN(c4cc(Cl)ccc4C)CC3)CC2)n1	0	0	0	0	51.1	0
COc1cc(OC)cc(C(=O)Nc2cc(NC(=O)c3ccco3)ccc2OC)c1	0	0	0	0	0	0
CCOc1ccccc1NC(=O)C1CCCN(S(=O)(=O)c2cccc3nsnc23)C1 (stereo unspecified)	0	0	0	0	53	52
CC1=NCCN1S(=O)(=O)c1cc(Cl)ccc1Cl	-	-	2.8	0	0	51
O=C(NCCc1ccccc1)C1CCN(S(=O)(=O)c2ccc(-n3cnnn3)cc2)CC1	0	0	0	0	0	0
O=C(CN1CCN(c2ccccn2)CC1)Nc1ccc(F)cc1	0	0	0	0	73	61
SMILES	CD11b adhes enh	Mac1 fbg inh	CYP2C9 activ	CYP2C19 activ	CYP2C9 inh	CYP2C19 inhib
CCOC(=O)C1CCN(C(=O)CSc2cc(=O)n(CC)c3ccccc23)CC1	0	0	0	0	0	60
Cc1ccc(O)c(CNc2ccccn2)c1	0	0	0	0	0	67
Cc1ccc(C)c(N2CCN(c3nc4ccccc4c(=O)n3Cc3ccccc3)CC2)c1	0	0	0	0	0	0
COc1ccc(Nc2sc(C(=O)Nc3cccc(Cl)c3)c(N)c2C(=O)Nc2ccccc2OC)cc1	0	0	-	-	-	-
O=C(N/C(=C\c1ccc(Br)cc1)c1nc2ccccc2[nH]1)c1ccco1	0	0	0	0	0	0
O=C(NCC(c1cccs1)N1CCOCC1)c1ccc(Cl)c([N+](=O)[O-])c1 (stereo unspecified)	0	0	-	-	-	-
CN1CCN(c2ccccc2NC(=O)COc2ccc(Br)cc2)CC1	0	0	0	0	80.0	0
CCOCCCNCc1ccc(OC)c(OC)c1	0	0	0	0	60.8	0
CC(=O)Oc1ccc(Oc2ccc(-c3noc(C)n3)cc2)cc1	0	0	0	0	0	0
CCC(C)C(=O)Nc1nc(C)c(-c2csc(Nc3cc(Cl)ccc3OC)n2)s1 (stereo unspecified)	0	0	0	0	0	0
O=C1CN(C(=O)COC(=O)C2CCN(S(=O)(=O)c3ccccc3C(F)(F)F)CC2)c2ccccc2N1	0	0	0	0	0	57
CCOC(=O)C(C)c1ccc2cc(OC)ccc2c1 (stereo unspecified)	-	-	0	0	0	52
CCSCCc1nnc(NC(=O)Nc2cccc(C(F)(F)F)c2)s1	0	0	-	-	-	-
COc1cccc(Cn2c(-c3cccs3)noc2=O)c1	0	0	0	0	0	82
Cc1cc(NC(=O)CN2CCN(c3ccc(O)cc3)CC2)no1	-	-	0	0	0	0
c1ccc(SCc2nc3ccccc3[nH]2)cc1	-	-	0	0	0	90
CCOC(=O)c1c(-c2ccc(OC)cc2)csc1NC(=O)CSc1ccccc1	0	0	0	0	0	0
CSc1cccc(NS(=O)(=O)c2ccccc2)c1	0	0	0	0	66	0
CC(C)CNC(=O)COC(=O)c1cc(S(=O)(=O)N2CCCCC2)ccc1N1CCOCC1	0	0	0	0	69	0
CC(C)CC(=O)CN1C(=O)C2(OCCO2)c2ccccc21	-	-	0	0	0	0
CCOC(=O)N1CCN(C(=O)c2ccc3nc(N4CCC(C)CC4)sc3c2)CC1	-	-	0	0	0	0
CC(NC(=O)CCSc1nc(-c2ccc3c(c2)OCO3)cc(C(F)(F)F)n1)c1ccccc1 (stereo unspecified)	-	-	0	0	83	81
O=C(OCc1nc2ccc(Cl)cc2n1CCO)c1ccc2c(c1)OCO2	-	-	0	0	0	0
O=C(NC1CCCC1)C(c1ccsc1)N(C(=O)Cc1cccs1)c1cccc(F)c1 (stereo unspecified)	-	-	0	0	0	0
COc1ccc(C2=Nn3c(nnc3-c3ccccc3OC)SC2)cc1OC	-	-	0	0	53	65
Nc1c(-c2ccccc2Cl)cnn1-c1cccc([N+](=O)[O-])c1	-	-	0	0	0	0
COc1ccc2c(c1)CC(C1(O)C(=O)N(C)c3ccccc31)C2=O (stereo unspecified)	0	0	0	0	0	77
O=C(CSc1n[nH]c(-c2cccs2)n1)NCc1cccs1	-	-	0	0	0	69

Source: PubChem
